# PAFAH1B3 FP inh = PAFAH1B3 enzyme inhibitors, primary screen, biochemical, fluorescence polarization, human; Platelet-activating factor acetylhydrolase IB subunit alpha1 (Homo sapiens), Q15102; recombinant PAFAH1B3, FP-rhodamine probe; inhibition, % at 3.39 µM; 340,000 compounds, 0.28% hits;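 active = inhibition above the screen-wide average of all tested compounds plus 3 SD, cut at about 25% in these data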
# Target sequence (Q15102 whole entry, looked up): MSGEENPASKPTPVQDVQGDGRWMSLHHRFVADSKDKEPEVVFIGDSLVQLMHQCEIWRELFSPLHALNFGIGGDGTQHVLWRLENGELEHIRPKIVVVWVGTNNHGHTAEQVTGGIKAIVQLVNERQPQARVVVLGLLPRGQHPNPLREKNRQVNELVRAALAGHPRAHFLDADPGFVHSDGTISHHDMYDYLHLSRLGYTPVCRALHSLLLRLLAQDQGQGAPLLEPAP
# TCR-CD3 inh = inhibitors of human TCR-CD3 interaction, primary screen, biochemical, fluorescence, TAMRA-labeled TCR probe; AID 651800, 2012; inhibition, % at 9.4 µM; 360,000 compounds, 0.37% hits; in the data active = inhibition above about 19%;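 note: recombinant mutant TCR 2C K166C tagged with TAMRA read by polarization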
# pPAFAH inh = pPAFAH enzyme inhibitors, primary screen, biochemical, fluorescence polarization, human. Platelet-activating factor acetylhydrolase (Homo sapiens), Q13093. AID 463082, 2010. recombinant pPAFAH, FP-rhodamine probe fluorescence polarization. 330,000 compounds, 1.5% hits. inhibition, % at 3.39 µM;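 active = inhibition above the mean inhibition across the screen plus 3 SD, cut at about 25% in these data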;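 note: inhibitors block binding of the rhodamine activity-based probe so polarization drops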
# PAFAH1B2 FP inh = PAFAH1B2 enzyme inhibitors, primary screen, biochemical, fluorescence polarization, human; recombinant PAFAH1B2, FP-rhodamine activity probe; 340,000 compounds, 1.2% hits; Platelet-activating factor acetylhydrolase IB subunit alpha2 (Homo sapiens), P68402; inhibition, % at 3.39 µM; AID 492953, 2010;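 active = inhibition above the mean of all tested compounds plus 3 SD, cut at about 24% in these data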
# Target sequence (P68402 whole entry, looked up): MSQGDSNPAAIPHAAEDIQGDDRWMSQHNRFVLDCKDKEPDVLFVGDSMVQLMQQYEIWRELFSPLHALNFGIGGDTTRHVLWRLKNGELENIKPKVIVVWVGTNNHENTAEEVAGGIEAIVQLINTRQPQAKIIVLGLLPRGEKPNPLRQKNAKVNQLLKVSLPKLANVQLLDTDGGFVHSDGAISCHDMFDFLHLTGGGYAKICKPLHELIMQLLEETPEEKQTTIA
# PAFAH2 FP inh = PAFAH2 enzyme inhibitors, primary screen, biochemical, fluorescence polarization, human | Platelet-activating factor acetylhydrolase 2, cytoplasmic (Homo sapiens), Q99487 | recombinant PAFAH2, FP-rhodamine activity probe | 340,000 compounds, 0.99% hits | inhibition, % at 3.39 µM;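 active = inhibition above the mean over all tested compounds plus 3 SD, cut at about 30% in these data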;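 note: inhibitors block probe labeling of enzyme so polarization drops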
# Hits are given with their value; . = inactive; / = no result given. Hits are enriched below; roughly 2.7% of the tested compounds scored in any of these assays.
SMILES,PAFAH1B3 FP inh,TCR-CD3 inh,pPAFAH inh,PAFAH1B2 FP inh,PAFAH2 FP inh
NNc1nc(C(F)(F)F)nc2ccccc12,.,.,.,.,.
O=C(NC(n1ccc(=O)[nH]c1=O)C(Cl)(Cl)Cl)C12CC3CC(CC(C3)C1)C2 (stereo not given),.,.,.,27,.
Cc1ccsc1C(=O)OCC(=O)NC1CCCC(C)C1C (stereo not given),.,.,32.1,.,85.0
O=C(COC(=O)CCNS(=O)(=O)c1ccccc1)NC(=O)Cc1ccccc1,.,.,30.3,.,.
Cc1nc(-c2cccc(S(=O)(=O)N3CCCCC3)c2)cs1,.,.,.,.,.
CCN(CC)C(=O)C1=C(C)N(Cc2ccc(C(C)(C)C)cc2)C(=O)C(CC(=O)NCCN2CCOCC2)C1 (stereo not given),/,.,/,/,/
Cc1cc(C)cc(NS(=O)(=O)c2ccc(-c3cnc(C4CC4)o3)cc2)c1,.,.,.,.,.
O=S(=O)(Nc1cccc(-c2ccc(N3CCCCCC3)nn2)c1)c1ccccc1Cl,.,.,29,.,.
O=C(CCCn1cc([N+](=O)[O-])cn1)Nc1ccc2c(c1)OCO2,.,.,.,.,.
Cc1onc(-c2ccc(Cl)cc2)c1-c1ccnc(SCC(=O)Nc2ccc(C(C)C)cc2)n1,.,.,.,29.9,.
CN1CCN(S(=O)(=O)c2cccc(C(=O)Nc3cc(C(N)=O)cc(C(N)=O)c3)c2)CC1,.,.,.,25,.
O=S(=O)(c1ccc(Cl)cc1)N1CCN(Cc2ccncc2)CC1,.,.,.,24.4,.
Cc1cccc[n+]1C1C(c2ccccc2)C(C#N)=C(C(=C=[N-])C#N)NC1(O)C1CC1 (stereo not given),.,/,29,.,30
Cc1c(C(=O)NCc2ccc3c(c2)OCCO3)sc(=O)n1Cc1ccccc1F,/,.,/,/,/
CCOC(=O)CN1N=C(c2ccc(C)cc2)CCC1=O,.,.,.,.,.
CCCCC(CC)CNS(=O)(=O)c1ccc2c(c1)CCN2C(=O)CCC(=O)O (stereo not given),.,.,32,.,.
Nc1cccc(C2=Nc3cccc4cccc(c34)N2)c1,33,.,.,25,.
O=C(CNC(=O)c1ccco1)OCC(=O)c1ccc(Br)cc1,.,.,.,.,.
CC1CCN(S(=O)(=O)c2ccc(NC(=O)c3ccncc3)cc2)CC1,.,.,.,29,.
CCN(CC)S(=O)(=O)c1cccc(C(=O)OCC(=O)NC(C)c2ccccc2)c1 (stereo not given),.,.,26.7,.,44.9
CC(=O)c1ccc(S(=O)(=O)NCCC(=O)OCC(=O)NCCc2ccccc2)cc1,.,.,.,.,.
Cc1ccc(SCc2[nH]nc3c2C2(CCSCC2)C(C#N)=C(N)O3)cc1,.,.,.,38,.
COc1ccc(CN2CCNC(=O)C2CC(=O)NCC(C)(C)N2CCOCC2)cc1C (stereo not given),.,.,.,.,.
O=C(CNS(=O)(=O)c1ccccc1)NCC(=O)OCc1ccc(Br)cc1,.,.,.,44.9,.
CC1CCN(S(=O)(=O)c2ccc(NC(=O)c3ccco3)cc2)CC1,.,.,.,27,.
SMILES,PAFAH1B3 FP inh,TCR-CD3 inh,pPAFAH inh,PAFAH1B2 FP inh,PAFAH2 FP inh
Cc1cccc(NC(=O)CNC(=O)[C@@H](Cc2ccccc2)NC(=O)[C@H]2O[C@@H](n3ccc(=O)[nH]c3=O)[C@H](O)[C@@H]2O)c1C,/,.,/,/,/
O=C(Nc1ccccc1)C(Cc1ccccc1)NC(=O)C12CC3CC(CC(C3)C1)C2 (stereo not given),.,.,.,.,.
CC(C)c1ccc(N2C(=O)CC(Sc3nc4ccccc4o3)C2=O)cc1 (stereo not given),.,.,.,26,.
COc1ccccc1N(CC(=O)NCCSCc1cccc(C)c1)S(=O)(=O)c1ccccc1,.,.,.,.,.
CN1/C(=C\C(=O)COC(=O)c2ccc(O)c(O)c2)C(C)(C)c2ccccc21,/,.,32,/,/
COCc1cc(N2CCN(C(=O)OC(C)(C)C)C[C@@H]2C)ccc1Br,/,.,/,/,/
COc1ccc(S(=O)(=O)N2CCN(Cc3ccc(Cl)cc3)CC2)cc1,.,.,.,.,.
COc1ccc(N(C)S(=O)(=O)c2cccc(C(=O)N3CCN(S(=O)(=O)c4ccc(C)cc4)CC3)c2)cc1,.,.,.,55,.
Cc1ccc(S(=O)(=O)N2CCN3CCCC3C2)cc1 (stereo not given),.,.,.,.,.
O=C(/C=C/c1ccco1)NC(=S)Nc1ccc(O)c(-c2nc3ccccc3s2)c1,.,.,25.2,.,.
CCCc1cc(=O)oc2c3c(c4c(c12)OC(C)(C)C=C4)OC(C)C(C)C3O (stereo not given),.,.,31,.,.
CC1CCc2c(sc(NS(=O)(=O)c3ccccc3)c2C(=O)OC(C)C)C1 (stereo not given),.,.,25,.,.
COc1ccccc1NS(=O)(=O)c1cc(C(=O)NC2CC(C)(C)NC(C)(C)C2)ccc1Cl,.,.,/,.,.
Cc1ccc2c(c1)-n1c(nc3ccccc3c1=O)C(Cc1ccc(O)cc1)NC2=O (stereo not given),/,.,.,/,/
CCN(CC)CC(=O)NCC1(c2ccccc2)CCCC1,.,.,.,26,.
O=C(Cn1ccccc1=O)NCc1ccc(F)cc1,.,.,33,.,.
Cc1ccc2c(c1)N(CC(=O)NC1CCCC(C)C1C)C(=O)c1cccnc1O2 (stereo not given),.,.,.,.,.
O=C(/C=C/c1ccc([N+](=O)[O-])cc1)/C=C/c1ccco1,.,.,62.1,.,.
Cc1ccc(-c2csc(C(O)c3cccc(Cl)c3)n2)cc1C (stereo not given),/,.,/,/,/
Cc1nc(N)nc(N)c1/C=C/C(C)(C)c1ccc(Cl)cc1,.,.,/,41.8,.
Cn1c(=O)n(CCCOc2ccc(Br)cc2)c2ccccc21,.,.,32,.,.
COc1cc(SC)ccc1C(=O)OCC(=O)NCCC1=CCCCC1,.,.,.,.,.
O=S(=O)(c1ccc(Cl)cc1)N1CCN(CCc2ccccc2)CC1,.,.,.,27.7,.
Cc1ccc(NC(=O)COC(=O)Cc2csc(-c3cccc(F)c3)n2)cc1C,.,.,27,.,.
Cc1ccc(S(=O)(=O)N2[C@@H](c3ccccc3)C(C(=O)O)=CC[C@H]2c2cccc(C)c2)cc1,.,.,.,38,.
SMILES,PAFAH1B3 FP inh,TCR-CD3 inh,pPAFAH inh,PAFAH1B2 FP inh,PAFAH2 FP inh
O=c1[nH]c(CSc2nc3ccccc3s2)nc2ccccc12,.,.,.,31,.
Cc1ccc(Cn2c(C(C)Nc3nc(-c4ccc(Cl)c([N+](=O)[O-])c4)cs3)nc3cc(C(F)(F)F)ccc32)cc1 (stereo not given),.,.,.,.,.
O=C(NCC[C@@H]1C[C@@H]2C=C[C@H]1C2)c1cc(COc2ccc(F)cc2F)on1,.,.,.,.,.
CCNC(=O)N1CCN(c2ccc(N3CCN(Cc4ccccc4)[C@H](C)C3)c(C)c2)[C@@H](C)C1,/,.,/,/,/
CC(SCc1nc2sc3c(c2c(=O)[nH]1)CCCC3)C(=O)Nc1ccccn1 (stereo not given),.,.,.,.,.
CC(CNC(=O)CC[C@H]1O[C@@H](n2cnc3c(NC(=O)c4ccccc4)ncnc32)[C@H](O)[C@@H]1O)c1ccccc1 (stereo not given in full),/,.,/,/,/

# Screening data from PubChem BioAssay.
